Source: PubChem
An excerpt weighted towards active compounds, which were near 12% of everything screened.
PLK1 PBD block: PLK1 (human) polo-box domain binding inhibition; 360,000 compounds, 2.8% hits; Potency, µM, for inactives: max response, negative = inhibition, actives largely listed as inhibitors; Plk1 PBD binding of FITC phosphopeptide, fluorescence polarization; P53350; also: series mostly up to about 57 µM; % is scaled to controls: 0 for no effect and ±100 for the full control effect; nearly all actives have a fitted effect of over 65% in size
Target sequence (P53350 whole entry, looked up, the tested form may be a part): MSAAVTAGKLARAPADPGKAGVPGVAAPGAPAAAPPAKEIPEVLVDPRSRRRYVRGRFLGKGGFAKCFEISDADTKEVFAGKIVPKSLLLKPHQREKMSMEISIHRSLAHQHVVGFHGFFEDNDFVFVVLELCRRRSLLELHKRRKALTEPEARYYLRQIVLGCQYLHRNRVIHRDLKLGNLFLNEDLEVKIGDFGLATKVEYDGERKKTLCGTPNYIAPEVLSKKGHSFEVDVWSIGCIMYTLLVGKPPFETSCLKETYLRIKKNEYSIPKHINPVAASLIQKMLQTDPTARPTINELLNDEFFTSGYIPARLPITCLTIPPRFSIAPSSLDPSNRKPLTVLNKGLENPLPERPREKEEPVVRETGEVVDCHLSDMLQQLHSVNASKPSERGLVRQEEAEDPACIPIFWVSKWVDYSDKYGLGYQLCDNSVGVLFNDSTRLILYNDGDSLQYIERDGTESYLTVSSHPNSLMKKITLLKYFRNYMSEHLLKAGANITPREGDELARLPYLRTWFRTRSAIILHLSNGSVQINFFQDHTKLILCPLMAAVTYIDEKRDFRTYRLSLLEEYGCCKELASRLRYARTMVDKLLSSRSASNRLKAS
G9a block: G9a (human) methyltransferase inhibition | Q96KQ7 | G9a H3K9 monomethylation, AlphaScreen, 2 h | Potency, µM (doses to about 102 µM), for the others: at the highest dose activity, negative = inhibition, actives largely listed as inhibitors | 350,000 compounds, 8.8% hits; also: % is scaled to controls: 0 for no effect and ±100 for the full control effect; nearly all actives have a fitted effect of over 75% in size
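G9a (20 nM) was preincubated 15 min with compound, then reacted 2 h at room temperature with 500 nM biotin-H3K9 peptide and 20 µM SAM. Monomethyl-H3K9 detected by AlphaScreen using anti-H3K9me1 antibody.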
JMJD2A Tudor: blocks the human JMJD2A Tudor domain. AlphaScreen JMJD2A-Tudor / H3K4me3 peptide binding. Potency, µM (highest dose often 114 µM), without a hit: at the highest dose activity change, negative = inhibition, hits mostly inhibitors. 390,000 compounds, 4.4% hits. AID 504339; also: % is scaled to controls: 0 for no effect and ±100 for the full control effect; nearly all actives have a fitted effect of over 50% in size
BAZ2B inh: inhibitors of human BAZ2B bromodomain; Q9UIF8; AlphaScreen BAZ2B-H3K14Ac peptide displacement; Potency, µM (titrated, usually from 114 µM), without a hit: top-dose activity change, negative = inhibition, hits mostly inhibitors; 360,000 compounds, 4.4% hits; AID 504333; also: % is scaled to controls: 0 for no effect and ±100 for the full control effect; nearly all actives have a fitted effect of over 60% in size
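Complex of BAZ2B and biotin-H3K14Ac (50 nM apiece) forms over 30 min at RT, then faces library compounds up to 110 uM for another 30 min; AlphaScreen beads added, 20 min dark incubation, luminescence read.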
Sfp PPTase inh: blocks B. subtilis Sfp PPTase activity. Q9F4F7. Biochemical Sfp PPTase activity, qHTS. Potency, µM, for the others: largest response in the series, negative = inhibition, most hits filed as inhibitors. 310,000 compounds, 3.5% hits;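 also: the enzyme is Sfp with the accession as filed and its product quenches rhodamine fluorescence; 0% = enzyme reaction without inhibitor and -100% = no enzyme wells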
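Buffer: 50 mM Hepes-Na pH 7.6, 10 mM MgCl2, 0.01% Nonidet P-40, 0.01% BSA. Enzyme 15 nM, pre-exposed to compound 15 min; substrates then added and fluorescence change tracked over 30 min.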
HP1b binding inh: inhibitors of HP1-beta chromodomain binding to methylated histone tails | Potency, µM (titrated, usually from 114 µM), inactives show top-dose activity change, negative = inhibition, actives largely listed as inhibitors | P83916 | AlphaScreen HP1-beta / biotin-H3K9me3 peptide binding | 390,000 compounds, 0.56% hits; also: nearly all actives have a fitted effect of over 70% in size
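Compound inhibition of the preformed complex between 50 nM HP1-beta and 50 nM biotinylated H3K9me3 peptide was read by AlphaScreen. Buffer was PBS pH 7.4 with 0.01% Tween-20. Incubations ran 30 min at room temperature, with 10 ug/mL donor/acceptor beads.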
* = called active by the depositor; ? = inconclusive; · = no result shown; ! = not active in a repeat; [ ] = remark or other dose. Calls follow the shape of the dose curve; as a rule, active = well fitted curve in the direction sought with a large enough effect; inconclusive = small, poorly fitted or top-dose-only effect, or another doubt; inactive = no such curve, though single readings can be large; an effect the other way counts as inactive or inconclusive. Potency is read from the fitted curve at half-maximal effect.

SMILES	PLK1 PBD block	G9a block	JMJD2A Tudor	BAZ2B inh	Sfp PPTase inh	HP1b binding inh
COC(=O)C(NC(=O)c1ccccc1C(=O)O)c1ccc2ccccc2c1 (centres undefined)	2%	71µM*	-3%	-17%	7%	60%
O=C(O)CSc1nnc(-c2ccc(Cl)cc2Cl)n1-c1ccc(Cl)cc1	9%	13%[0.501 µM]	-17%	-15%	23%	32%
COCCCN(C(=S)Nc1cc(C)cc(C)c1)C(C)c1ccncc1 (centres undefined)	-22%	6%[59 µM]	-18%	-3%	1%	19%
Cc1cc(C)n2nc(-c3ccsc3-n3c(C)ccc3C)cc2n1	-23%	50µM*	?	-36%	50µM*	-7%
CC(NC(=O)c1ccc(S(=O)(=O)N(C)C)cc1)c1ccccc1 (centres undefined)	?	4%[12.7 µM]	79µM*	-5%	16%	-15%
CCOc1c(Br)cc(C2NC(=O)CCC2[N+](=O)[O-])cc1OC (centres undefined)	-2%	22%	2%	-2%	21%	43%
Cc1ccc(C(C(=O)Nc2ccc3c(c2)OCO3)N(C)C(=O)Cc2c[nH]c3ccccc23)cc1 (centres undefined)	-10%	40µM*	?	?	7%	-15%
O=[N+]([O-])c1cccnc1N1CCN(c2ccc(F)cc2)CC1	?	45µM*	25µM*	40µM*	8%	45µM*
CC(C)(C)NC(=O)CN(C(=O)CS(=O)CC(=O)Nc1ccc(F)cc1)c1ccc2c(c1)OCCO2 (centres undefined)	0%	-26%	0%	0%	7%	30%
O=C(N/N=C/c1ccco1)C1COc2ccccc2O1 (centres undefined)	-4%	29%[59 µM]	-10%	-24%	15%	24%
Cc1n[nH]c(=O)nc1N/N=C/c1ccco1	-11%	-40%	?	25µM*	40µM*	14%
O=[N+]([O-])c1ccc(-c2nc(-c3ccc(F)cc3)c(-c3ccncc3)[nH]2)cc1	·	35µM*	·	·	-29%	·
Cc1ccccc1C(=O)OCc1cc(=O)n2c(C)csc2n1	·	15%[59 µM]	-5%	1%	·	8%
CC(=O)c1cccc(OCC(=O)c2cc(C)n(-c3cc(C)on3)c2C)c1	-12%	50µM*	-24%	?	-8%	-20%
COc1ccc(CN(Cc2ccccc2)C(=O)CN2CCN(C)CC2)cc1COc1ccc(NC(C)=O)cc1	·	·	35µM*	·	·	-6%
Cc1csc(NC(=O)CSc2nnc(Cn3c(=O)sc4ccccc43)n2-c2ccccc2)n1	-21%	?	-13%	7%	79µM*	44%
COc1ccc(CCN2C(=O)c3ccccc3C2(O)c2ncc[nH]2)cc1OC (centres undefined)	?	22µM*	-6%[11.4 µM]	?	?	-20%
Cc1ccc(C(C)C)c(OCCN(C)C)c1	0%	3.5µM*	2.8µM*	35µM*	?	?
COC(=O)/C=C/c1cccc([C@H]2[C@@H]3C=CC[C@@H](C)[C@@H]3C(=O)N2Cc2ccccc2)c1	-2%	?	-7%	·	-12%	36%
Cc1ccc(C)c(NC(=O)Cn2c(=O)n(CCCS(=O)(=O)C3CCCCC3)c(=O)c3ccccc32)c1	·	21%[59 µM]	-11%	14%	·	21%
CSc1nn(Cc2cccc(Cl)c2)c(N(C(C)=O)C(C)=O)c1S(=O)(=O)c1ccccc1	·	9%[59 µM]	-11%	-1%	·	23%
COc1ccc(OC)c(CCNC(=O)c2cc3c(-c4ccccc4F)nn(C)c3s2)c1	·	?	?	-37%	·	8%
NC(=O)c1ccc(NC(=O)CSC(=O)c2ccccc2)cc1	27µM*	·	-15%	·	·	-33%
CC(=O)Oc1ccc(C(=O)[C@H]2[C@H]3C(=O)N(c4ccc5ccccc5c4)C(=O)[C@H]3[C@@H]3C=CC=NN32)cc1	14%	?	-26%	-9%	5%	14%
Cc1cc(-c2ccc(F)cc2)nc2cc(C(N)=O)nn12	-18%	56µM*	-27%	-7%	-23%	-2%
SMILES	PLK1 PBD block	G9a block	JMJD2A Tudor	BAZ2B inh	Sfp PPTase inh	HP1b binding inh
Fc1ccc(Nc2nc(NCc3ccco3)c3ccccc3n2)cc1	-11%	·	50µM*	?	13µM*	-15%
CC(=O)Nc1ccc(S(=O)(=O)NC(C)c2ccncc2)cc1 (centres undefined)	1%	?	-6%	9%	·	29%
Cc1cccnc1NC(=S)NCCc1ccccc1	-17%	0.71µM*	20µM*	35µM*	40µM*	?
COc1cc(NC(=O)Cn2nnc(-c3ccc(C(F)(F)F)cc3)n2)c(C(=O)O)cc1OC	·	-14%[59 µM]	-23%	-6%	·	41%
CCN(CCNC(=O)C1CCN(Cc2nc(-c3cccc(Cl)c3)oc2C)CC1)c1ccccc1	3%	?	40µM*	40µM*	?	?
Cc1cc(F)ccc1-c1cc(C(=O)NC(C)C)[nH]n1	0%	·	·	·	·	·
Cc1cccc2cc3c(N)c(C#N)sc3nc12	-6%	7.9µM*	11%	9%	8%	112%
CCOC(=O)c1oc2ccccc2c1NC(=O)c1ccco1	-14%	?	4%	0%	8%	26%
CN(CCCNC(=O)c1cn(C)c2ccc(S(=O)(=O)N(C)C)cc2c1=O)c1ccccc1	-8%	50µM*	?	?	5%	-1%
CC(NC(=O)C(=O)NCCCn1ccnc1)c1ccccc1 (centres undefined)	6%	-1%	6%	1%	8%	13%
COc1ccc(-c2nc3c(c4c2C[C@H](c2ccccc2)OC4)CN(C(=O)c2cc(I)ccc2F)CC3)c(C)c1	·	·	·	·	3%	·
COc1ccc2ccccc2c1/C=N/N1C(=O)CSC1=S	-22%	?	?	·	?	-18%
CCc1ccc(S(=O)(=O)/N=C2\C=C(Nc3ccc(C(=O)O)cc3)C(=O)c3ccccc32)cc1	-17%	8.9µM*	28µM*	7.9µM*	-22%	?
S=c1[nH]nc(COc2ccccc2)n1/N=C/c1cccs1	-26%	1.4µM*	?	-29%	79µM*	-20%
COc1cc(C(=O)Nc2ccc(S(=O)(=O)N(C)c3ccccc3)cc2)cc(OC)c1OC	2%	10%[59 µM]	-12%	-6%	8%	21%
Cc1cc2nc(NC(=O)C3(C)CCCN(C(C)C)C3)[nH]c2cc1C (centres undefined)	-6%	·	·	·	·	·
